# “And” between values parts separate entries of the source, which are not always exact repeats. Equal entries are not always repeated. Results filed as inconclusive are left out. The source made the active and inactive calls. Rule as the data show it, unless noted: active = inhibition above about 80%; inactive = the rest.
# How the values were obtained:
# [1] = growth inhibition of RCMB18 medulloblastoma cells, cell-based, cisplatin and BGB IC40 combos (AID 1671462); settings: stronger effect = higher value;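 also: cells exposed to compound for four days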
# [2] = growth inhibition of CRL1545 osteosarcoma cells, cell-based, cisplatin and BGB IC20 combos (AID 1671464); settings: stronger effect = higher value;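 also: cells exposed to compound for 96 hours before readout; 0% = vehicle DMSO and 100% = high DMSO killing control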
# [3] = biological target: ATP-dependent translocase ABCB1 (Homo sapiens) (UniProt P08183); experiment: MDR1 (ABCB1) efflux transporter inhibition, cell-based (AID 377; in the data active = fluorescence slope change above about 50%); settings: MDR1-expressing cells, fluorescent substrate accumulation slope; stronger effect = higher value; concentration not given here
# ATP-dependent translocase ABCB1 (Homo sapiens), sequence (P08183 whole entry, looked up): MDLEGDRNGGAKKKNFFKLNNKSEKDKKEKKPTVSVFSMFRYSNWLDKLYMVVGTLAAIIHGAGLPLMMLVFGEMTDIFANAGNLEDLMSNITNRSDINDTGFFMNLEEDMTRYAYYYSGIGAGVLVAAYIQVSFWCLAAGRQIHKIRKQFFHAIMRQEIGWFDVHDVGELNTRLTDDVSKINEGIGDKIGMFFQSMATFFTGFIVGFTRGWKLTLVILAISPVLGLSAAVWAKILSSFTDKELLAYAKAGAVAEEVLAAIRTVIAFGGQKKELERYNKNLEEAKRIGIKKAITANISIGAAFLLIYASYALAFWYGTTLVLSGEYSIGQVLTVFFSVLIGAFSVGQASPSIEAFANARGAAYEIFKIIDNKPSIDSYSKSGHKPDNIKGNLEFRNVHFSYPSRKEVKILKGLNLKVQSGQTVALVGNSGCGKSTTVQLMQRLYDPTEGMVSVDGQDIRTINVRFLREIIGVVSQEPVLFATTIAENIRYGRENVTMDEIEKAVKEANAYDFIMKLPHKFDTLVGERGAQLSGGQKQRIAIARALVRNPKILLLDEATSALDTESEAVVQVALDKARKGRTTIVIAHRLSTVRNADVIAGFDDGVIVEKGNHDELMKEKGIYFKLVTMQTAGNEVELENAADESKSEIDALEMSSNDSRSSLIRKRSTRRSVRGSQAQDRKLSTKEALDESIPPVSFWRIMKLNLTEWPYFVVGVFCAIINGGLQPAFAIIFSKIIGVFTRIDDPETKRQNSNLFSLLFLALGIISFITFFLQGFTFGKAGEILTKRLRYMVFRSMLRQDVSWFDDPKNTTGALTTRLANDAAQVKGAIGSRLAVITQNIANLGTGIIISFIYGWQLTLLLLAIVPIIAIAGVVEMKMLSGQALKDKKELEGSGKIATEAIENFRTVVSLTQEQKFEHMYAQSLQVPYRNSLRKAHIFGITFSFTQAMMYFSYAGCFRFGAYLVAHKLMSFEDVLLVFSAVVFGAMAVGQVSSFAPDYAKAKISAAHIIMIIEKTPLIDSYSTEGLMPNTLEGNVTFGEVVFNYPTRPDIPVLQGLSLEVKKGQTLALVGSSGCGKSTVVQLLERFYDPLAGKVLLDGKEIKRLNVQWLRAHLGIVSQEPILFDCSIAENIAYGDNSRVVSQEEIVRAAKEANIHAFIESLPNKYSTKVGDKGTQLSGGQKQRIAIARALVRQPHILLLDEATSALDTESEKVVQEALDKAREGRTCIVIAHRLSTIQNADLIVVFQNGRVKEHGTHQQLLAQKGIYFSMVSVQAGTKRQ
# [4] = growth inhibition of DIPG glioma cells, dose response, cell-based, JHH-DIPG-1, MIPE4.0, CellTiter-Glo, qHTS (AID 1347062; cut-off not given, nearly all actives have AC50 up to about 27 µM;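 as to AC50: cells exposed to compound for two days before readout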); settings: JHH-DIPG-1 viability, CellTiter-Glo ATP luminescence
# [5] = SU-DIPG-VI glioma cell viability, MIPE4.0 library, CellTiter-Glo luminescence, qHTS (AID 1347066; cut-off not given, nearly all actives have AC50 up to about 30 µM;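 also: cells exposed to compound for 48 hours before readout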); settings: CellTiter-Glo ATP luminescence
# [6] = viability rescue of complex I mutant cybrids, primary screen, cell-based, galactose medium, ATP luminescence (AID 1645843;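 active = z-score of at least 1.8 in each of two replicates, scored against plate mean and spread of sample wells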;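 also: positive z means more ATP and so rescue of galactose-driven cybrid death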); settings: complex I mutant cybrid cells, 72 h, stronger effect = higher value
# [7] = biological target: Mitogen-activated protein kinase 7 (Homo sapiens) (UniProt Q13164); experiment: ERK5 transactivation activators in reporter cells, primary screen, cell-based, HTS (AID 1508626;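 active = luciferase signal above three times the same-plate solvent-only control wells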;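 also: luciferase driven by Gal4-ERK5 fusion binding five Gal4 sites before minimal TATA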); settings: HeLa Gal4-ERK5 transactivation, 18 h, at 5 µM, stronger effect = higher value
# Mitogen-activated protein kinase 7 (Homo sapiens), sequence (Q13164 whole entry, looked up, the tested form may be a part): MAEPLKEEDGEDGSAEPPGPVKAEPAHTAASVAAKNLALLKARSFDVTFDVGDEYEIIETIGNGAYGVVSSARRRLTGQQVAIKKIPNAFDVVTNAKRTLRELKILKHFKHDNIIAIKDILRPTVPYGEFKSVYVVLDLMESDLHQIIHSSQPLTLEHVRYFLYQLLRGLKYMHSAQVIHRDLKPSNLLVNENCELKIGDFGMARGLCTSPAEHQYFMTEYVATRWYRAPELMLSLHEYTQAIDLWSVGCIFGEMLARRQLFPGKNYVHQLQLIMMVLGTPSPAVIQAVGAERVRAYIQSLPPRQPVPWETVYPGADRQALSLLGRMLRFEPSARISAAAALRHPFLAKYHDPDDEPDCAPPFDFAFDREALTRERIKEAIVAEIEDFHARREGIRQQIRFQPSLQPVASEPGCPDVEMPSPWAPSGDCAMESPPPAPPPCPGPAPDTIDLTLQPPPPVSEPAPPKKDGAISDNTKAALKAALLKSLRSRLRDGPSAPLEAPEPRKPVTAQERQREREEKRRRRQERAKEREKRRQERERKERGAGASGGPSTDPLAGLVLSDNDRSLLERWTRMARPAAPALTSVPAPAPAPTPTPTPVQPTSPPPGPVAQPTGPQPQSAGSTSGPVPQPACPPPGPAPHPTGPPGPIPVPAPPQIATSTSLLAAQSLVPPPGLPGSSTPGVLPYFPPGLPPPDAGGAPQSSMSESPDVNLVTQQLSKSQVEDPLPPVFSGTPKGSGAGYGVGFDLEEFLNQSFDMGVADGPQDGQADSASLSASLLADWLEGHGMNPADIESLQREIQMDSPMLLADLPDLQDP
# [8] = growth inhibition of DIPG glioma cells, dose response, cell-based, SU-DIPG-IV, MIPE4.0, CellTiter-Glo, qHTS (AID 1347063; cut-off not given, nearly all actives have AC50 up to about 30 µM;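 also: compound exposure lasted 48 hours before the viability readout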); settings: SU-DIPG-IV viability, CellTiter-Glo ATP luminescence
# [9] = growth inhibition of DIPG glioma cells, dose response, cell-based, SU-DIPG-XIII, MIPE5.0, CellTiter-Glo, qHTS (AID 1347064; cut-off not given, nearly all actives have AC50 up to about 23 µM;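 as to AC50: cells exposed to compound for 48 hours before the viability read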); settings: SU-DIPG-XIII viability, CellTiter-Glo ATP luminescence
# [10] = viability loss in pontine glioma line – cell-based, SU-DIPG-XXV, MIPE5.0, CellTiter-Glo, qHTS, dose response (AID 1347065; cut-off not given, nearly all actives have AC50 up to about 26 µM;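 also: cells exposed to compound for 48 hours before ATP readout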); settings: CellTiter-Glo ATP luminescence
# [11] = JHH-DIPG-1 glioma cell viability, MIPE5.0 library, CellTiter-Glo luminescence, qHTS (AID 1347067; cut-off not given, nearly all actives have AC50 up to about 26 µM;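 also: cells exposed to compound for 48 hours before readout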); settings: JHH-DIPG-1 glioma viability, CellTiter-Glo ATP luminescence
# [12] = SU-DIPG-XXV glioma cell viability, MIPE5.0 library, qHTS (AID 1347068; cut-off not given, nearly all actives have IC50 up to about 30 µM)
# [13] = LFS_MB_1R medulloblastoma cell growth inhibition, synergistic combos for chromothripsis tumors, cisplatin or BGB combos (AID 1671452); settings: LFS_MB_1R medulloblastoma cells, stronger effect = higher value;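 also: cells exposed for 96 hours before readout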
# [14] = CRL2098 osteosarcoma cell growth inhibition, synergistic combos for chromothripsis tumors, BGB or cisplatin IC20 combos (AID 1671454); settings: CRL2098 osteosarcoma cells, drug combinations, stronger effect = higher value;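 also: cells exposed for 96 h before readout; 0% = vehicle DMSO and 100% = killing by high DMSO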
# [15] = HD-MB03 medulloblastoma cell growth inhibition, synergistic combos for chromothripsis tumors, BGB or cisplatin IC20 combos (AID 1671455; in the data active = inhibition above about 83%;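 also: 0% = vehicle DMSO and 100% = high DMSO as cytotoxic control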); settings: HD-MB03 medulloblastoma cells, stronger effect = higher value
# [16] = UWB1.289 ovarian carcinoma cell growth inhibition, synergistic combos for chromothripsis tumors, BGB or cisplatin combos (AID 1671456); settings: UWB1.289 ovarian carcinoma cells, stronger effect = higher value;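 also: cells exposed to compound for four days; 0% = vehicle DMSO and 100% = killing by high DMSO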
# [17] = LFS_MB_2R medulloblastoma cell growth inhibition, synergistic combos for chromothripsis tumors, cisplatin combos (AID 1671457); settings: LFS_MB_2R medulloblastoma cells, stronger effect = higher value;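 also: cells exposed to compound for four days before readout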
# [18] = UWB1.289_BRCA1 ovarian cancer growth, cell-based, BGB or cisplatin combinations (AID 1671459); settings: UWB1.289 BRCA1 ovarian carcinoma, drug combinations, stronger effect = higher value
# [19] = human astrocyte viability loss, single and combined drugs, cytotoxicity control for chromothriptic childhood tumor combination screen, cell-based, BGB or cisplatin IC20 combos (AID 1671460); settings: Human astrocytes, drug combinations, stronger effect = higher value;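 also: cells exposed to compounds for 96 hours before viability readout; 0% = vehicle and 100% = killing control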
# [20] = growth inhibition of BT084 medulloblastoma cells, cell-based, ICGC_MB145, cisplatin and BGB IC40 combos (AID 1671461); settings: drug combinations, stronger effect = higher value;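 also: cells exposed to drugs for 96 hours; 0% = vehicle DMSO and 100% = high DMSO full killing control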
# [21] = measured here: BGB IC40 combination, at 0.05 µM
# [22] = measured here: combination with cisplatin, at 0.5 µM
# [23] = measured here: with BGB IC20 combination, at 0.5 µM
# [24] = measured here: with cisplatin IC20 combination, at 0.5 µM
# [25] = measured here: combination with cisplatin, at 5 µM
structure (smiles),measurement,setting,value
CN1CCN(c2c(F)cc3c(=O)c(C(=O)O)cn(CCF)c3c2F)CC1,inhibition,[1]; at 0.5 µM,18.3% (inactive)
same,inhibition,"[1]; cisplatin combo, at 5 µM",48%
same,inhibition,[1]; [21],-3.02%
same,inhibition,[1]; [22],34.2%
same,inhibition,"[1]; single agent, at 5 µM",-5.57%
same,inhibition,[2]; at 0.5 µM,-0.47% (inactive)
same,inhibition,[2]; [23],-8.63%
same,inhibition,[2]; [24],1.43%
same,inhibition,"[2]; single agent, at 0.05 µM",8.93%
same,inhibition,"[2]; single agent, at 5 µM",2.13%
CN(C)CCN(Cc1ccc(Cl)cc1)c1ccccn1,fluorescence slope change,[3],92.6% (active)
same,outcome,[4],inactive
same,outcome,[5],inactive
COc1c(C)c2c(c(O)c1C/C=C(\C)CCC(=O)OCCN1CCOCC1)C(=O)OC2,outcome,[5],inactive
same,z-score,[6],1.7 (inactive)
CCCN(CCC)CCc1cccc2c1CC(=O)N2,luciferase signal,[7],48 AU (inactive)
same,z-score,[6],0.47 (inactive)
CCCCCCCCCCCCCCCCCCCCCCO,outcome,[4],inactive
same,outcome,[8],inactive
same,outcome,[9],inactive
same,outcome,[10],inactive
same,outcome,[5],inactive
same,outcome,[11],inactive
same,outcome,[12],inactive
same,luciferase signal,[7],140 AU (inactive)
COc1cc2ncnc(Nc3ccc(F)c(Cl)c3)c2cc1OCCCN1CCOCC1,AC50,[4],19.1 µM (active)
same,AC50,[8],10.8 µM (active)
same,outcome,[9],inactive
same,outcome,[10],inactive
same,AC50,[5],38.2 µM (active)
same,outcome,[11],inactive
same,outcome,[12],inactive
same,z-score,[6],-0.29 (inactive) and 0.3 (inactive)
O=C(CCCCCCC(=O)Nc1ccccc1)NO,AC50,[4],3.72 µM (active)
same,AC50,[9],1.18 µM (active)
same,AC50,[10],0.833 µM (active)
same,AC50,[11],1.48 µM (active)
same,outcome,[12],inactive
same,inhibition,[13]; at 0.5 µM,17.4% (inactive)
same,inhibition,"[13]; measured here: combination with BGB IC40, at 0.05 µM",-3.43%
same,inhibition,[13]; [22],21.7%
same,inhibition,[13]; [25],83.1%
same,inhibition,[14]; at 0.5 µM,-45.6% (inactive)
same,inhibition,"[14]; measured here: combination with BGB at IC20, at 0.5 µM",-78.4%
same,inhibition,"[14]; measured here: combination with cisplatin at IC20, at 0.5 µM",-12.2%
same,inhibition,[15]; at 0.5 µM,22% (inactive)
same,inhibition,"[15]; measured here: combo with BGB at IC20, at 0.5 µM",21%
same,inhibition,"[15]; measured here: combo with cisplatin at IC20, at 0.5 µM",48.3%
same,inhibition,[16]; at 0.5 µM,14.7% (inactive)
same,inhibition,"[16]; measured here: inhibition with BGB combination, at 0.05 µM",-38.8%
same,inhibition,"[16]; measured here: inhibition with cisplatin combination, at 0.05 µM",-24.2%
same,inhibition,[17]; at 0.5 µM,-2.63% (inactive)
same,inhibition,[17]; [22],3.49%
same,inhibition,[17]; [25],79.7%
same,inhibition,"[18]; BGB combination, concentration series, at 5 µM",69.1%
same,inhibition,[18]; at 0.5 µM,9.38% (inactive)
same,inhibition,"[18]; cisplatin combination, concentration series, at 5 µM",84.7%
same,inhibition,[19]; at 0.5 µM,-0.71% (inactive)
same,inhibition,"[19]; measured here: combo with BGB IC20, at 0.5 µM",-2.1%
same,inhibition,"[19]; measured here: combo with cisplatin IC20, at 0.5 µM",-2.33%
same,inhibition,[20]; at 0.5 µM,10.3% (inactive)
same,inhibition,"[20]; cisplatin combination, at 0.5 µM",36%
same,inhibition,"[20]; cisplatin combination, at 5 µM",98.4%
same,inhibition,"[20]; measured here: BGB IC40 combination 0.05 uM, at 0.05 µM",-23.4%
same,inhibition,"[20]; single agent, at 5 µM",87.4%
same,inhibition,[1]; at 0.5 µM,14.4% (inactive)
same,inhibition,"[1]; cisplatin combo, at 5 µM",93.4%
same,inhibition,[1]; [21],-14.3%
same,inhibition,[1]; [22],47.6%
same,inhibition,"[1]; single agent, at 5 µM",78.3%
same,inhibition,[2]; at 0.5 µM,74.5% (inactive)
same,inhibition,[2]; [23],65.9%
same,inhibition,[2]; [24],78.3%
same,inhibition,"[2]; single agent, at 0.05 µM",-34.3%
same,inhibition,"[2]; single agent, at 5 µM",88.9%
C#CCN(C)CCCOc1ccc(Cl)cc1Cl,z-score,[6],-0.39 (inactive)
COc1cc(C(=O)N2CCOCC2)cc(OC)c1OC,luciferase signal,[7],48 AU (inactive)
O=C(N/N=C/c1ccc([N+](=O)[O-])o1)c1ccc(O)cc1,fluorescence slope change,[3],-24% (inactive)
CC(C)(C)C(=O)C(Oc1ccc(Cl)cc1)n1ccnc1 (stereo unspecified),z-score,[6],-0.18 (inactive)
CCN(CC)CCc1nc(-c2ccccc2)no1,fluorescence slope change,[3],14.4% (inactive)
CN1C(=O)OC(C)(C)C1=O,fluorescence slope change,[3],1.5% (inactive)

# Source: PubChem BioAssay
